# ± gives the standard deviation of the averaged measurements. The full data set covers some 6,200 targets. This sample favours those with the largest changes.
# Compound: Nc1ncnc2c1ncn2[C@@H]1O[C@H](COP(=O)(O)OP(=O)(O)NP(=O)(O)O)[C@@H](O)[C@H]1O [adenylyl imidodiphosphate]
# Assay: NP40-soluble protein abundance relative to vehicle (solubility fold change) (ratio); higher = more soluble protein in presence of AMP-PNP
# Summary of the method: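 In three independent experiments, Jurkat crude lysate made by Dounce homogenisation was treated for 10 min at room temperature and then 3 min at 37 °C with eight concentrations ranging from 0.1 to 10 mM. It was then solubilised with 0.8% NP40 plus benzonase for 60 min at 4 °C and ultracentrifuged. The supernatant was TMT-labelled for LC-MS/MS, and each value is the fold change against the detergent-processed vehicle for the same replicate, using vsn-normalised intensities.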
# Sequence of UniProt Q86YS7 (Q86YS7 whole entry): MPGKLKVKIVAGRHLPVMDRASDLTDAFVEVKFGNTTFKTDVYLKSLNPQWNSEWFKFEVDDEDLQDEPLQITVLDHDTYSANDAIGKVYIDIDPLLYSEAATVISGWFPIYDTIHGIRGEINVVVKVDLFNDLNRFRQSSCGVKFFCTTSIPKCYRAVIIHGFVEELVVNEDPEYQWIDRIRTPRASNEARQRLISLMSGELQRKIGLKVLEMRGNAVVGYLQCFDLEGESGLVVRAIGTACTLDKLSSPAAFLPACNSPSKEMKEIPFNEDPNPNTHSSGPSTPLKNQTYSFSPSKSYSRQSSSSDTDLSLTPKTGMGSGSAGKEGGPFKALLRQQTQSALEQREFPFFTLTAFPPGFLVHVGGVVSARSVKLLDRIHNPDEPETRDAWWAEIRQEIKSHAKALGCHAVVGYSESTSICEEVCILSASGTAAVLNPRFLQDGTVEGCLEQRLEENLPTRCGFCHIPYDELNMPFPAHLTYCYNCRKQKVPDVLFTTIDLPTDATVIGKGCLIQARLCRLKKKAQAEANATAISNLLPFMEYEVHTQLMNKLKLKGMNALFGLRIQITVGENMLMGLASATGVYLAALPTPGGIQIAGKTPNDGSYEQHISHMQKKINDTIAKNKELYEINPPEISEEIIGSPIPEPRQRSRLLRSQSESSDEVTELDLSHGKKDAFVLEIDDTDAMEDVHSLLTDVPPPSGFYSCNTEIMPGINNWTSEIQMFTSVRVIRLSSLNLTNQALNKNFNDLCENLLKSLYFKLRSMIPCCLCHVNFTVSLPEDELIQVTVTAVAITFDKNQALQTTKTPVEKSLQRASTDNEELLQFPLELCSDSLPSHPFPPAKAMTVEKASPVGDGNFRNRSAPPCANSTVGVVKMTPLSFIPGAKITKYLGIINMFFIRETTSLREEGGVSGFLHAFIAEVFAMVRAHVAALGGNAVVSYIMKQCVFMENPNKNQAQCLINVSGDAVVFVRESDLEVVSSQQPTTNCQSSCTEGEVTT
# Sequence of UniProt Q15738 (Q15738 whole entry): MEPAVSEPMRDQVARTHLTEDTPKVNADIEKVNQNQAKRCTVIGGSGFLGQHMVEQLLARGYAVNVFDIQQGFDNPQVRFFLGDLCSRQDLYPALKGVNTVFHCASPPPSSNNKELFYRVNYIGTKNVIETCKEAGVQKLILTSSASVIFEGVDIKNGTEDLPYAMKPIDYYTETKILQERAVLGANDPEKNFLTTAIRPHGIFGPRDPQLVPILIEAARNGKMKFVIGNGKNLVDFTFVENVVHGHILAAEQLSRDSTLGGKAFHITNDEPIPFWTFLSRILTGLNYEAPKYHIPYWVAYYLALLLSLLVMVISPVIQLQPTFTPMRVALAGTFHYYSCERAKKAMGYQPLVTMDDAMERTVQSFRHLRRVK
# Sequence of UniProt Q8NCL4 (Q8NCL4 whole entry): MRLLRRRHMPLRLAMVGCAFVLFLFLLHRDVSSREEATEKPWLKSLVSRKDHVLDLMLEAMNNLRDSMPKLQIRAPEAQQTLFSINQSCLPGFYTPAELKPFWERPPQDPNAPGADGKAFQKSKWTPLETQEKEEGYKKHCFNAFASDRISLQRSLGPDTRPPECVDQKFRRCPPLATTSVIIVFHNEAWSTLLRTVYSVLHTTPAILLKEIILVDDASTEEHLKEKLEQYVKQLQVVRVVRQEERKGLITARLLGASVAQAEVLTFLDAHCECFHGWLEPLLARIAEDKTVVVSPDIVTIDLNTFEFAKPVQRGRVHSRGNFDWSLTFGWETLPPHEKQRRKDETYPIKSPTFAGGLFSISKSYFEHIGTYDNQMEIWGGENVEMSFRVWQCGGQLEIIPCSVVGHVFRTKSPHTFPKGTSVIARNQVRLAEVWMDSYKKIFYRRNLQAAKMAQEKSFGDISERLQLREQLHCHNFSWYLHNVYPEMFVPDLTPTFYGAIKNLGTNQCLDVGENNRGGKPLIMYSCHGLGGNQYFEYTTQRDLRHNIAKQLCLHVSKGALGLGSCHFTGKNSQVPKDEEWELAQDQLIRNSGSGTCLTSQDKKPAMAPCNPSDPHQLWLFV
# Sequence of UniProt Q8NFY9 (Q8NFY9 whole entry): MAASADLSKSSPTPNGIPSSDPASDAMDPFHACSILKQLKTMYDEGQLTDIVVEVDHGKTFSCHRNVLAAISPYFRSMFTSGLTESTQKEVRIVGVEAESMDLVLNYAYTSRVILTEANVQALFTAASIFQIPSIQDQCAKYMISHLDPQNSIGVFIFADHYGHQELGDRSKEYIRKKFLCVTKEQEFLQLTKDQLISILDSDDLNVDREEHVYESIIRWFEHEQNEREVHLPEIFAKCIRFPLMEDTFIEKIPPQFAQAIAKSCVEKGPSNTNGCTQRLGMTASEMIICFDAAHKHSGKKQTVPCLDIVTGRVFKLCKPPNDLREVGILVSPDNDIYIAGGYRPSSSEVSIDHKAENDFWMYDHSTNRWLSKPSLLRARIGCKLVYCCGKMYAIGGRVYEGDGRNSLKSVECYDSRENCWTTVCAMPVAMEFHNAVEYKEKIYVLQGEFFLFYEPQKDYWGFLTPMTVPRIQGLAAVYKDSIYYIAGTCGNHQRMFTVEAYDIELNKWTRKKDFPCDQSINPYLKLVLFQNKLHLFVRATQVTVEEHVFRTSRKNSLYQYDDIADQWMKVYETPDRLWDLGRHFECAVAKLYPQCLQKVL
# Sequence of UniProt Q8WZA0 (Q8WZA0 whole entry): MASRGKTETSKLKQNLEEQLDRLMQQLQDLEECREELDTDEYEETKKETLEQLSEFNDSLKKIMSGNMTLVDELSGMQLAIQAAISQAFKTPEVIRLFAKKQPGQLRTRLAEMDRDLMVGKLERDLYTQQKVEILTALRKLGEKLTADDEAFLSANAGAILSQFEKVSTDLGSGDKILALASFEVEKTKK
# Sequence of UniProt Q96A49 (Q96A49 whole entry): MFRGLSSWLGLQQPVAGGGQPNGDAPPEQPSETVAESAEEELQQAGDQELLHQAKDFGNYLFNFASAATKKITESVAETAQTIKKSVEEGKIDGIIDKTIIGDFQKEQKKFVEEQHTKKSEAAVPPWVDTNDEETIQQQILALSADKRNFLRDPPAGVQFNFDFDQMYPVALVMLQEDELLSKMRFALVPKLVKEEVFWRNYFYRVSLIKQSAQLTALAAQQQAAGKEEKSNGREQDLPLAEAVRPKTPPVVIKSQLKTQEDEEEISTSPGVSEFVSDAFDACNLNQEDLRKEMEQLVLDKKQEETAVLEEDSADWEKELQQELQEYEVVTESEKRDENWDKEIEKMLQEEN
# Sequence of UniProt Q5EBL8 (Q5EBL8 whole entry): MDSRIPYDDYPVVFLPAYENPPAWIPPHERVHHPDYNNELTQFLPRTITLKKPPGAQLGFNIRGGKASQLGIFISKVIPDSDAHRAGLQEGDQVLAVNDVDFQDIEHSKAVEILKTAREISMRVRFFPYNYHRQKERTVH
# Sequence of UniProt Q13371 (Q13371 whole entry): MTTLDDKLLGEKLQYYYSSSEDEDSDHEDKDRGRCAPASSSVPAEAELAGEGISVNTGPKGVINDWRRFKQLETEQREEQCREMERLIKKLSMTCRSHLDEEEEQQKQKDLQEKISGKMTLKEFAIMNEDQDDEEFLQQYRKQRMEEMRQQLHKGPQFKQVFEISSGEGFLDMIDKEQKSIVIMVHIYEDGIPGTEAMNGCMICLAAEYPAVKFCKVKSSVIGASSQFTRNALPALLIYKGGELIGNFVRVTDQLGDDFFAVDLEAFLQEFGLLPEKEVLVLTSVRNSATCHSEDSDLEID
# Sequence of UniProt Q8N6T3 (Q8N6T3 whole entry): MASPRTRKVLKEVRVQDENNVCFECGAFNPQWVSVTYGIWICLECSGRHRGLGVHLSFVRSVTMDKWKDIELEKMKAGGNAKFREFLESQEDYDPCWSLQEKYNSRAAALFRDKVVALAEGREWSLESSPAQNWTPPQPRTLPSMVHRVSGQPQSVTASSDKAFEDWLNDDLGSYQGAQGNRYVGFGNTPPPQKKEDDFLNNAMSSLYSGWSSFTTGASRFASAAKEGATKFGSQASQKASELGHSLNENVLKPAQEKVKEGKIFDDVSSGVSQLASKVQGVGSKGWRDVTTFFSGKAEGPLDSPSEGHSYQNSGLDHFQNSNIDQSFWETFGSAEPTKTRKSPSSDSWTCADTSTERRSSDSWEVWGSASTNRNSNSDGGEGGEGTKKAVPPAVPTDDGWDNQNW
# Sequence of UniProt Q13572 (Q13572 whole entry): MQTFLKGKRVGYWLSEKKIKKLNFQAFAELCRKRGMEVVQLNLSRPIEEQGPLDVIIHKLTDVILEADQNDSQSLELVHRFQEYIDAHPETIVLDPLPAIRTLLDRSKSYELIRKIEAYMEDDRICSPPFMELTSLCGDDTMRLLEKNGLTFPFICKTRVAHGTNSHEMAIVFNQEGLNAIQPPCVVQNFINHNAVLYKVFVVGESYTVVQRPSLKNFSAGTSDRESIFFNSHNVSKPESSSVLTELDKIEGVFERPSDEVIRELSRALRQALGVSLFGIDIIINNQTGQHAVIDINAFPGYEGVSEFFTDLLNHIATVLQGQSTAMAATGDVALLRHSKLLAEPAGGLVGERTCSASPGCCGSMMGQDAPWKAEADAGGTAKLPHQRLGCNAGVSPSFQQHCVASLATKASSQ
# Sequence of UniProt Q13442 (Q13442 whole entry): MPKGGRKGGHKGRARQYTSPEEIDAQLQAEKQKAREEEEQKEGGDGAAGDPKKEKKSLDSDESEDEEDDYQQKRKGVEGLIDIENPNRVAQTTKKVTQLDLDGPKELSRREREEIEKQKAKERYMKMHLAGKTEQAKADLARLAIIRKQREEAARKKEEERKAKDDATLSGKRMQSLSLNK
# Sequence of UniProt Q92979 (Q92979 whole entry, looked up): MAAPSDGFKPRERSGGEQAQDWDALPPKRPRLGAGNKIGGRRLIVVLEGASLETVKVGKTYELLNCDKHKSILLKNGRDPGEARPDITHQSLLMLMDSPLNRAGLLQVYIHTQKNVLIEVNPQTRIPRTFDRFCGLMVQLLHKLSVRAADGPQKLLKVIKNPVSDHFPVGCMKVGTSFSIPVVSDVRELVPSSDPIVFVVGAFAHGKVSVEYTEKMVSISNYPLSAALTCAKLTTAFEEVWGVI
Target,NP40-soluble protein abundance (concentration: 1mM),NP40-soluble protein abundance (concentration: 2mM),NP40-soluble protein abundance (concentration: 4mM),NP40-soluble protein abundance (concentration: 6mM),NP40-soluble protein abundance (concentration: 8mM),NP40-soluble protein abundance (concentration: 10mM)
UniProt Q8N5M4|E9PKV8,0.932 ± 0.054,0.94 ± 0.03,0.91 ± 0.032,0.984 ± 0.064,0.961 ± 0.055,0.938 ± 0.071
UniProt Q8TAT6|Q8TAT6-2,0.955 ± 0.025,0.961 ± 0.022,0.968 ± 0.044,0.983 ± 0.015,0.991 ± 0.036,1.02 ± 0.025
EMG1 (UniProt Q92979),1.01 ± 0.03,1 ± 0.014,1.12 ± 0.087,1.19 ± 0.071,1.24 ± 0.096,1.26 ± 0.1
UniProt Q92793|Q92793-2,1.05 ± 0.037,1.05 ± 0.028,1.01 ± 0.035,1.01 ± 0.04,1.02 ± 0.015,1.05 ± 0.02
UniProt Q92614|Q92614-2|Q92614-4,1.02 ± 0.025,1.05 ± 0.026,1.01 ± 0.014,0.984 ± 0.045,0.955 ± 0.026,0.971 ± 0.042
DHX38 (UniProt Q92620),1.016 ± 0.0095,1.03 ± 0.037,1.03 ± 0.012,1.01 ± 0.055,1.04 ± 0.034,1.03 ± 0.023
SYAP1 (UniProt Q96A49),1 ± 0.046,1.06 ± 0.077,0.952 ± 0.072,0.94 ± 0.021,0.94 ± 0.039,0.918 ± 0.08
UniProt Q8NHM5|Q8NHM5-2|Q8NHM5-3|Q8NHM5-4,1.02 ± 0.024,1.034 ± 0.0075,1.04 ± 0.054,1.04 ± 0.04,1.01 ± 0.021,1.04 ± 0.034
UniProt Q92804|Q92804-2,1.07 ± 0.15,1.15 ± 0.031,1.19 ± 0.17,1.27 ± 0.21,1.32 ± 0.13,1.54 ± 0.23
UniProt Q86YS7,0.973 ± 0.015,0.97 ± 0.016,0.982 ± 0.017,0.942 ± 0.012,0.919 ± 0.015,0.948 ± 0.018
UniProt Q8WZA0|Q8WZA0-2,0.969 ± 0.052,0.957 ± 0.0098,0.928 ± 0.059,0.912 ± 0.044,0.921 ± 0.034,0.859 ± 0.054
UniProt Q5T3F8|H3BLW6,1 ± 0.052,1.06 ± 0.1,1.01 ± 0.038,1.01 ± 0.019,0.985 ± 0.042,1.01 ± 0.049
NSDHL (UniProt Q15738),0.968 ± 0.04,0.892 ± 0.058,0.93 ± 0.022,0.953 ± 0.045,0.964 ± 0.036,0.923 ± 0.028
GALNT6 (UniProt Q8NCL4),1.005 ± 0.0084,0.9987 ± 0.0047,0.967 ± 0.011,1 ± 0.024,0.9866 ± 0.0025,1 ± 0.015
NUP210 (UniProt Q8TEM1),0.992 ± 0.025,0.952 ± 0.025,0.975 ± 0.021,0.972 ± 0.037,1.01 ± 0.029,0.986 ± 0.044
UniProt Q5EBL8|Q5EBL8-2,1 ± 0.011,1.02 ± 0.023,0.9905 ± 0.0052,1 ± 0.025,1.02 ± 0.03,1.017 ± 0.0054
ARFGAP1 (UniProt Q8N6T3),1.02 ± 0.021,1.02 ± 0.023,1.02 ± 0.016,1.02 ± 0.023,0.993 ± 0.018,1.01 ± 0.038
UniProt Q16698-2|Q16698,1.06 ± 0.085,1.11 ± 0.058,1.19 ± 0.08,1.21 ± 0.014,1.26 ± 0.041,1.25 ± 0.02
SF3A1 (UniProt Q15459),1.02 ± 0.022,1.05 ± 0.05,1.02 ± 0.014,1.07 ± 0.031,1.07 ± 0.017,1.09 ± 0.031
PDCL (UniProt Q13371),0.966 ± 0.026,0.973 ± 0.039,0.969 ± 0.056,0.932 ± 0.062,0.938 ± 0.083,0.928 ± 0.082
TTC37 (UniProt Q6PGP7),0.822 ± 0.084,0.793 ± 0.14,0.791 ± 0.11,0.768 ± 0.077,0.761 ± 0.078,0.76 ± 0.079
ITPK1 (UniProt Q13572),1.019 ± 0.0014,1.035 ± 0.0039,1.01 ± 0.014,0.992 ± 0.025,1.02 ± 0.04,0.9738 ± 0.0084
UniProt Q15642-2|Q15642-3|Q15642-4|W4VSQ9|M0R0F9,1.09 ± 0.014,1.07 ± 0.036,1.07 ± 0.014,1.04 ± 0.054,1.07 ± 0.025,1.06 ± 0.065
KBTBD8 (UniProt Q8NFY9),0.953 ± 0.046,0.944 ± 0.043,0.955 ± 0.035,0.976 ± 0.018,0.973 ± 0.02,0.965 ± 0.025
UniProt Q14197|J3KS15,1 ± 0.1,0.952 ± 0.083,0.974 ± 0.087,0.95 ± 0.13,0.978 ± 0.14,0.953 ± 0.19
UniProt Q8IWI9|Q8IWI9-3|Q8IWI9-4,1.02 ± 0.023,1.01 ± 0.021,1.01 ± 0.047,0.953 ± 0.014,0.924 ± 0.029,0.944 ± 0.046
PDAP1 (UniProt Q13442),1.07 ± 0.072,1.17 ± 0.026,1.13 ± 0.048,1.26 ± 0.093,1.24 ± 0.085,1.35 ± 0.12

# From the supplement of paper PMC6411743
